The panel holds about 83,000 compounds, 20% with a hit somewhere; the sample as a whole holds those more often.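 A percent growth of 40 corresponds to 60% growth inhibition; 0 means no net growth; -100 means all cells died. Active threshold: below 10.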 Calls of active or inactive are those of the source.
tested on: CAKI-1 renal; assay: NCI-60 one-dose screen, 48 h (100 = growth as untreated, 0 = no growth, -100 = all killed); settings: 10 µM unless noted
Method: Growth inhibition of the CAKI-1 human tumor cell line is measured as a screen for anti-cancer activity. Cells are grown in 96 well plates and exposed to the test compound for 48 hours. Compounds are tested at a single concentration, which is 10^-5 M for most compounds. The reported endpoint is percent growth (GI% or GIPRCNT), where numbers from 0 - 100% represent growth inhibition, and numbers from -100% - 0 represent cell death. For example, a value of 40 represents 60% growth inhibition. A value of 0 means no net growth occurred over the course of the experiment. A value of -40 indicates 40% of cells at the beginning of the experiment died by the end of the experiment. A value of -100 means all cells are dead at the end of the experiment.
NCI-60 Human Tumor Cell Lines Screen was performed using the standard one-dose NCI protocol, which is described in more detail at https://dtp.cancer.gov/discovery_development/nci-60/default.htm.
Compounds with GIPRCNT values below 10 were considered active. Activity score was based on GIPRCNT using the following formula: […]
Score is 0 for GIPRCNT values of 100 or above, 50 for GIPRCNT values of 0, and 100 for GIPRCNT values of -100.

Structure (SMILES) | growth
COc1cc(C2C=C(C)N=C3SC=NN32)cc(OC)c1OC (stereo not given) | 99% (inactive)
CCCCN(CCCC)CCC(O)c1cc2ccc(C(F)(F)F)cc2c2cc(C(F)(F)F)ccc12 (stereo not given) | 38.6% (inactive)
CCCCNCCC(O)c1cc2ccc(C(F)(F)F)cc2c2cc(C(F)(F)F)ccc12 (stereo not given) | -74.7% (active)
CCN(CC)CCCC(C)Nc1cnc(C(=O)Nc2cc(C)cc3cccnc23)cn1 (stereo not given) | 93.4% (inactive)
CC(=O)c1nn(-c2ccccc2)/c(=N\N=C\c2coc3ccc(F)cc3c2=O)s1 | 82.3% (inactive)
Cc1cc(C)c([O-])c(CN(C)CCN(C)Cc2cc(C)cc(C)c2[O-])c1.O=C([O-])c1cccc(C(=O)[O-])n1.[Ti+4] | 24.6% (inactive)
Clc1ccc2c(c1)-c1ccccc1C1=NCCN12 | 29.4% (inactive)
CC(=O)c1c(C)nc(-c2cc(C)cc(Cl)c2)nc1-c1cccc(Oc2ccccc2)c1 | 68.2% (inactive)
CCOC(=O)c1ccc(NCCC(=O)O)cc1 | 109% (inactive)
CCOC(=O)C1=C(C)NC(SCc2nnc(-c3ccc(Cl)cc3)o2)=NC1c1ccc(Cl)cc1 (stereo not given) | 61.6% (inactive)
CCCCCCCCCCCCCC[N+](C)(C)CCCCCCCCCCCCCC | 51.6% (inactive)
C/C(=N\OC(=O)Nc1cccc(Cl)c1)c1ccccc1 | 106% (inactive)
CCOCC(O)(c1ccc(Cl)cc1)c1ccc(Cl)cc1 | 88.2% (inactive)
COc1ccc(C(=O)C(C#N)c2cc(OC)c(OC)c(OC)c2)cc1 (stereo not given) | 129% (inactive)
COc1cccc(NC(=O)c2c(-c3ccccc3)c(-c3ccccc3)n[nH]c2=O)c1 | 86.9% (inactive)
COc1ccc(-c2nc(-c3cc(OC)cc(OC)c3)[nH]c2-c2ccc(OC)cc2)cc1 | 44.5% (inactive)
COc1ccc(-n2nc(C(=O)NCC(=O)Nc3nc4cc(OC)ccc4s3)c3ccccc3c2=O)cc1 | -27.5% (active)
COc1cc2c(cc1OC)C(=O)OC2 | 55.6% (inactive)
CCN(CC)CCCC(C)Nc1cnc(C(=O)Nc2ccc(Cl)c3cccnc23)cn1 (stereo not given) | 23.1% (inactive)
Cc1ccccc1CNc1ncnc2[nH]ncc12 | 69% (inactive)

Structure (SMILES) | growth
O=C1C=CC(=O)N1c1cccc(N2C(=O)C=CC2=O)c1 | 37.3% (inactive)
Clc1ccccc1Nc1nnc(-c2ccncc2)s1 | 90.5% (inactive)
Cc1cc(C)c2c(NC(=O)Nc3ccc(Cl)c(Cl)c3)n[nH]c2n1 | 91.6% (inactive)
COc1ccc(C(=O)/C=C/c2cn(-c3ccccc3)nc2-c2cccc(Nc3ccnc4cc(Cl)ccc34)c2)cc1 | 94.3% (inactive)
COc1ccc2[nH]c(O)c(/C=c3/ccc4c(c3)N=C(c3ccc(F)cc3)N=4)c2c1 | 20.1% (inactive)
O=C(CCCCCCc1nc2ccc(Br)cc2[nH]1)NO | -41.5% (active)
O=C(/C=C/c1ccccc1)n1c(-c2ccccc2)nc2ccccc21 | 107% (inactive)
c1ccc2c(Cc3csc4ccccc34)csc2c1 | 81.2% (inactive)
CCCCN(CCCC)CCC(=O)c1ccc(OC)c2ccccc12 | 52.1% (inactive)
CN(C)c1ccc(/C=N/Nc2nnc3n2N=C(c2ccc(Cl)cc2)CS3)cc1 | 96.8% (inactive)
CCN1CCN(Cc2ccc(NC(=O)c3nc4ccc5[nH]ncc5c4c4c3CCCC4)cc2C(F)(F)F)CC1 | -11.7% (active)
CO[C@@]12[C@@H]3NC3CN1C1=C(C(=O)C(N)=C(C)C1=O)[C@@H]2COC(N)=O (stereo not given in full) | 14.9% (inactive)
COc1cc(Cn2c(-c3ccccc3)cc3c2-c2oncc2CC3)cc(OC)c1OC | 0% (active)
O=C1Cc2c([nH]c3ccc([N+](=O)[O-])cc23)-c2ccccc2N1 | 16.4% (inactive)
O=C(/C=C/c1cccc([N+](=O)[O-])c1)c1ccc(Nc2nc(N3CCCCC3)nc(N3CCCCC3)n2)cc1 | 89.6% (inactive)
OC(c1cc(-c2ccc(C(F)(F)F)cc2)nc(-c2ccc(C(F)(F)F)cc2)c1)C1CCCCN1 (stereo not given) | -81.6% (active)
C#CC[C@@H]1C[C@]2(C)[C@H]3CC[C@@H]4[C@H]5C(C(=C)C)CC[C@]5(C(=O)NCCCCCCCCN)CC[C@@]4(C)[C@]3(C)CC[C@H]2C(C)(C)[C@H]1OC(C)=O (stereo not given in full) | 69.9% (inactive)
COc1cccc2nc(Nc3cccc(NC(=O)c4ccc(N5CCN(C)CC5)c(C(F)(F)F)c4)c3)ccc12 | 24.8% (inactive)
O=C1C(Cl)=C(N/N=c2/[nH][nH]/c(=N/NC3=C(Cl)C(=O)c4ccccc4C3=O)c3ccccc23)C(=O)c2ccccc21 | 104% (inactive)
Nc1n[nH]c2ccc([C@@H]3Nc4c(F)cc5[nH]ncc5c4[C@H]4C5CCC(C5)[C@@H]34)cc12 (stereo not given in full) | 17.3% (inactive)

Reference: PubChem BioAssay (NCI)
